Screening results as filed in PubChem.
RN4220 kill: kills Staphylococcus aureus RN4220; inhibition, % (concentration not given with the values); S. aureus RN4220 growth, OD600, 16 h; hit rate 0.33% among 330,000; in the data active = inhibition above about 85%
Sa ugtP lethal: growth inhibition of S. aureus ugtP deletion strain; AID 1259309; growth inhibition, % (test concentration not listed); hit rate 0.54% among 330,000; S. aureus RN4220 ugtP deletion, OD600 growth, 16 h; in the data active = growth inhibition above about 68%
TcdB inh: blocks C. difficile toxin B glycohydrolase activity. TcdB glycohydrolase enzymatic assay, plate reader. inhibition, % at 9.99 µM. hit rate 0.24% among 350,000; in the data active = inhibition above about 10%
Target sequence (P18177 whole entry, looked up): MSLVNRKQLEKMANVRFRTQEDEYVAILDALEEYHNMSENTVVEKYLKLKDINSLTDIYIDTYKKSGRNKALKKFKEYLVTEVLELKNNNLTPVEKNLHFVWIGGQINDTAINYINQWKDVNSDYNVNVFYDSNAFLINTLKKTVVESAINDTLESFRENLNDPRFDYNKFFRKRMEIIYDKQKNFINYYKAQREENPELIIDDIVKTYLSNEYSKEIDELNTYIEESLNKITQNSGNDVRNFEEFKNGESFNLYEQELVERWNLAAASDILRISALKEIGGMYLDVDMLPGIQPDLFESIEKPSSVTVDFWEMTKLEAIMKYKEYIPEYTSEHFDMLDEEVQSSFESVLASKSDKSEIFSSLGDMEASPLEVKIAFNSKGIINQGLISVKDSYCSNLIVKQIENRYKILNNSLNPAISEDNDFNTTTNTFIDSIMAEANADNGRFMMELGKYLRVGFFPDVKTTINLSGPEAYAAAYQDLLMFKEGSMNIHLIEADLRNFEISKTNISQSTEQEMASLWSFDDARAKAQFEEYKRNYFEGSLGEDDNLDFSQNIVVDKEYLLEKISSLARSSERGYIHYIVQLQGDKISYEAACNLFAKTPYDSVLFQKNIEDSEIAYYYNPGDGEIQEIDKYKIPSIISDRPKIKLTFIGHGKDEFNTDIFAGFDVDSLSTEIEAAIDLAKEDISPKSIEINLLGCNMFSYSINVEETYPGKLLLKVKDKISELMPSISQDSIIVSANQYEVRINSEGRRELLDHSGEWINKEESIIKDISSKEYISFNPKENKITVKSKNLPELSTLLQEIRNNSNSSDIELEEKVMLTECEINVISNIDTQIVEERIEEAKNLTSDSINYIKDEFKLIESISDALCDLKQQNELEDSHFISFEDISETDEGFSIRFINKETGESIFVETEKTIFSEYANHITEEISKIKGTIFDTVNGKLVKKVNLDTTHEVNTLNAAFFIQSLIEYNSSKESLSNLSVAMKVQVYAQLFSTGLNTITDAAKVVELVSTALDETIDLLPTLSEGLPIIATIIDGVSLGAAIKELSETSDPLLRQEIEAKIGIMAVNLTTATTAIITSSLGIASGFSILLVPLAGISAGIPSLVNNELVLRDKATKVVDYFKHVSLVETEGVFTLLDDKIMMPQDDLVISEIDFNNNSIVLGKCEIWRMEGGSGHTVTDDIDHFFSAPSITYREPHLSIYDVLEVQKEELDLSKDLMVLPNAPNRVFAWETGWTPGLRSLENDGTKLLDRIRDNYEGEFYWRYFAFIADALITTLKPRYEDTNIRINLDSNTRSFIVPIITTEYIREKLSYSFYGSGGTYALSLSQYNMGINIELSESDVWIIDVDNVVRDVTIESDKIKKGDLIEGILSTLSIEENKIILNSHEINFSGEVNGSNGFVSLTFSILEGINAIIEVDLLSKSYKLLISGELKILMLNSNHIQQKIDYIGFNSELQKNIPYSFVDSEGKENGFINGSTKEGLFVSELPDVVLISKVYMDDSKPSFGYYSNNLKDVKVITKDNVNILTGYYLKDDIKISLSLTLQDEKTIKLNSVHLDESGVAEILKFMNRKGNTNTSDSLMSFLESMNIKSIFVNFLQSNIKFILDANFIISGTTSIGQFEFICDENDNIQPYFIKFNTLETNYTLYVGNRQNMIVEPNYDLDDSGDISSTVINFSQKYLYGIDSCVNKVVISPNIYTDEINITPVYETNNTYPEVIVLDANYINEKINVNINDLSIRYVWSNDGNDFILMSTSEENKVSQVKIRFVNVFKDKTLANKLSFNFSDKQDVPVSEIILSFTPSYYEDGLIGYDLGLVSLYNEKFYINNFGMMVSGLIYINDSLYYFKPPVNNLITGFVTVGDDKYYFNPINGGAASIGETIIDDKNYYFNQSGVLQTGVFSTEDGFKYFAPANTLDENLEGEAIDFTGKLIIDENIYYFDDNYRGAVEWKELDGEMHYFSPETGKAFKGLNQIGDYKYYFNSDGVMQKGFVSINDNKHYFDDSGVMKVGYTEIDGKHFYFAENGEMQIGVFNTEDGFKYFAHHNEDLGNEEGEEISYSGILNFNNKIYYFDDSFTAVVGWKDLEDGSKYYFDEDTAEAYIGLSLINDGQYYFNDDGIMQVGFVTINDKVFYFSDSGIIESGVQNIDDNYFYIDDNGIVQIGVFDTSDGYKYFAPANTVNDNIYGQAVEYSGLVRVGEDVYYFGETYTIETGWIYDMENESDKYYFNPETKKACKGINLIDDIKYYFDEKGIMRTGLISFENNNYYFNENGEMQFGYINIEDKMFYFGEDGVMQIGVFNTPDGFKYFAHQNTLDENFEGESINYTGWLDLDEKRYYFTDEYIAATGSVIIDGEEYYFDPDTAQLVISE
PrP 5UTR inh: suppresses PrP 5' UTR mRNA reporter expression | cell-based PrP 5' UTR mRNA reporter, plate reader | inhibition, % (concentration not given with the values) | hit rate 0.35% among 340,000; in the data active = inhibition above about 52%
PfHsp40 yeast: compounds rescuing yeast from Plasmodium falciparum HSP40 toxicity; S. cerevisiae expressing PfHsp40, growth rescue, ATP luminescence; hit rate 0.68% among 340,000; AID 504582; growth rescue, % at 12.5 µM; in the data active = growth rescue above about 28%, passing the limit was not always enough; inconclusive = no clear call, values can overlap the other calls;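 also: yeast W303a lacking pdr1 and pdr3 grown in galactose medium; growth measured after three days at 30 °C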
PrP 5UTR single: prion 5' UTR mRNA inhibition, cherry-pick retest; hit rate 48% among 1,100; AID 504592; inhibition, % at 2.5 µM; shares compounds with PrP 5UTR inh; cell-based prion protein 5' UTR reporter, plate reader; in the data active = inhibition above about 54%; inconclusive = no clear call, values can overlap the other calls
A number is an active result; . = inactive; ? = inconclusive; / = no result shown; ! = not active in a repeat. An excerpt weighted towards active compounds, which were near 1.2% of everything screened.

SMILES	RN4220 kill	Sa ugtP lethal	TcdB inh	PrP 5UTR inh	PfHsp40 yeast	PrP 5UTR single
Cc1ccc(C(=O)c2cc([N+](=O)[O-])ccc2N2CCOCC2)c(C)c1	.	.	/	75	.	86
CC1=C(C(=O)OC2CCCC2)C(c2coc3ccc(C)cc3c2=O)C2=C(CCCC2=O)N1 (stereo not drawn)	.	.	.	.	.	/
O=S(=O)(Cc1cc(-c2ccccc2)no1)c1ccccc1	.	.	.	50.9	.	.
CCCNC(=O)N1CC2(C1)[C@H](c1ccccc1)[C@@H](CO)N2C(=O)C1CCCC1	/	/	.	/	/	/
CSC(=Nc1ccccc1)N=C(SCc1ccccc1)N(C)C	/	/	.	73.6	.	.
N#CNC(=Nc1ccccc1)SCc1ccc(C(=O)O)cc1	.	.	.	.	.	/
COc1cc(C(=O)Nc2scc(-c3ccc(C)cc3)c2C(=O)O)cc(OC)c1OC	.	.	.	.	.	/
O=C(c1ccc(Br)cc1)c1cc([N+](=O)[O-])ccc1N1CCCCC1	.	.	/	58	.	94
O=C(c1cc([N+](=O)[O-])ccc1N1CCOCC1)N1CCN(c2ccccc2)CC1	/	/	.	81	.	92
O=C(Nc1ccccc1)Nc1ccc2c(c1)[C@H]1C[C@H](CC(=O)N3CCCCC3)O[C@H](CO)[C@H]1O2	/	/	.	/	/	/
CCOC(=O)c1[nH]c2c(c1C)C(=O)CC(c1ccco1)C2 (stereo not drawn)	.	.	.	60.5	.	93.0
COc1ccc(NC(=O)N(C)C[C@H]2OCCCC[C@@H](C)Oc3ccc(NS(=O)(=O)c4cccs4)cc3C(=O)N([C@H](C)CO)C[C@@H]2C)cc1	/	/	.	/	/	/
C=C(C=O)CC1CC(O)[C@]2(C)OC3CC4OC5C[C@]6(C)O[C@]7(C)CCC8OC9C[C@]%10(C)OC%11C(C)=CC(=O)OC%11CC%10OC9CC(C)C8OC7CC6O[C@]5(C)CC5OC5C4OC3CC2O1 (stereo partly drawn)	.	.	/	/	/	/
C[C@H]1CCC/C=C/[C@@H]2C[C@H](O)C[C@H]2[C@H](O)/C=C/C(=O)O1	/	/	.	79.2	47.1!	87.1
O=C1c2ccccc2C(=O)C1c1ccnc2ccccc12	.	.	/	57.7	.	.
Cc1nc2ccccn2c1C(=O)NC1CCCc2ccccc21 (stereo not drawn)	.	.	.	60.2	.	?
CCCN(C)C[C@@H]1Oc2cc(C#Cc3cccc(OC)c3)ccc2S(=O)(=O)N([C@H](C)CO)C[C@@H]1C	/	/	.	/	/	/
Cc1ccccc1C(=O)NNC(=O)C12CC3CC(CC(C3)C1)C2	.	.	.	87.8	.	.
Cc1c(C(=O)OCc2ccccc2)[nH]c2c1C(=O)CC(c1ccco1)C2 (stereo not drawn)	.	.	/	62.2	.	87.2
N#C[C@H]1[C@@H](c2ccccc2C2=CCCCC2)[C@@H](CO)N1C(=O)c1ccccn1	/	/	.	/	/	/
Cn1cccc1/C=C1\SC(=Nc2ccc(O)cc2)NC1=O	.	.	.	68.8	.	82.3
O=C(/C=C/c1ccc(F)cc1)OCC(=O)c1ccc[nH]1	.	.	.	.	.	/
CCN1C(=O)[C@H]2[C@H]3CN=C(SC)N3[C@@](CC)(C(=O)OC)[C@H]2C1=O	.	.	.	66.0	.	.
COc1ccccc1NC(=O)N1C[C@H](O)COC[C@H]2O[C@@H](CC(=O)NCc3ccccc3)CC[C@@H]21	/	/	.	/	/	/
Cc1ccc(OCC(=O)NN=Cc2cn(Cc3ccccc3)c3ccccc23)cc1	.	.	/	/	/	/
SMILES	RN4220 kill	Sa ugtP lethal	TcdB inh	PrP 5UTR inh	PfHsp40 yeast	PrP 5UTR single
O=C(Nc1ccccc1)c1cnc2n(c1=O)CCS2	.	.	.	56.1	.	.
Nc1ccc(Oc2cccc(Oc3ccc(N)cc3)c2)cc1	/	/	.	67	.	75
CO[C@H]1CN(C)C(=O)c2cc(NS(C)(=O)=O)ccc2OC[C@@H](C)NC[C@@H]1C	/	/	.	/	/	/
c1ccc(-c2noc(-c3ccc4c(c3)OCO4)n2)nc1	.	.	/	85.9	.	84.5
C[C@@H]1CN([C@@H](C)CO)S(=O)(=O)c2ccc(C3=CCCCC3)cc2O[C@H]1CN(C)S(=O)(=O)c1cn(C)cn1	/	/	.	/	/	/
COc1ccc(NC2CCCN(C(=O)CN3CCOC3=O)C2)cc1 (stereo not drawn)	.	.	.	.	.	/
CCC(=O)N(C)C[C@@H]1Oc2cc(C#CC(C)C)ccc2S(=O)(=O)N([C@@H](C)CO)C[C@H]1C	/	/	.	/	/	/
CCCN1CCN(CC(=O)Nc2nnc(C)s2)CC1	.	.	.	52.0	.	.
COc1ccc2[nH]c(-c3cccc(F)c3)cc(=O)c2c1	.	.	.	62.2	.	91.7
COc1ccc(C(C#N)=C2C=CC(=NO)C(C)=C2Cl)cc1	/	/	.	71	.	.
S=C(Nc1ccccc1)Nc1ccc(Cl)cc1Cl	.	.	/	.	.	/
O=S1(=O)CC(N2CCCCC2)C(N2CCCCC2)C1 (stereo not drawn)	.	.	/	69.3	.	.
CC(=NNc1ccc2ccccc2n1)c1ccccc1O	/	/	.	66.7	.	.
Cn1cccc1/C=C1\SC(=Nc2ccccc2)NC1=O	.	.	.	.	.	/
COC1=C(C)C(=O)C2=C(C1=O)C1C3CC4=C(C(=O)C(OC)=C(C)C4=O)C(CNC(=O)C(C)=O)N3C(C#N)C(C2)N1C (stereo not drawn)	/	/	.	93.8	.	97.4
